The values below come from PubChem BioAssay.

Assay [1] concerns the target Nuclear receptor coactivator 3 (Homo sapiens) (UniProt Q9Y6Q9). The experiment in a line: SRC3 coactivator transcriptional activity inhibitors, confirmation, cell-based, luminescence, quadruplicate (AID 588792;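 active means mean inhibition over 43.08%, the solvent-only control mean plus 3 SD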;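 further: 0% = DMSO treated cells and 100% = gossypol at 36 µM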). The note with it: HEK293 GAL4-SRC3 luciferase reporter, at 3.6 µM, active compounds read high. (In general: Reporter assays use an easily measured gene product as a stand-in for the process of interest.)

Assay [2] relates to transactivating tegument protein VP16 (Human herpesvirus 1), Gal4-VP16 luciferase reporter. The experiment in a line: VP16 transactivation inhibitors, counter-screen for SRC3 inhibitor project, cell-based, luminescence, high throughput (AID 588794; in the data active means inhibition above about 30%). Particulars: mammalian cells, VP16-driven luciferase reporter luminescence; at 3.6 µM; active compounds read high.
Assay [3] addresses Nuclear receptor coactivator 1 (Homo sapiens) (UniProt Q15788). Briefly: SRC1 coactivator transcriptional activity inhibitors, confirmation, cell-based, luminescence, quadruplicate (AID 588820;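 active means mean inhibition above 46.68%, the untreated control wells mean plus 3 SD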;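 further: 0% = DMSO wells and 100% = gossypol 36 µM treated wells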). Particulars: HEK293 GAL4-SRC1 luciferase reporter, at 3.6 µM, active compounds read high.
The nature of assay [4]: VP16 transactivation inhibitors, counter-screen for SRC1 inhibitor project, cell-based, luminescence, high throughput (AID 588824; in the data active means inhibition above about 25%). The note with it: cell-based VP16 transactivation luciferase luminescence; at 3.6 µM; active compounds read high. On the technique in general: Counterscreens check selectivity or assay interference.
Assay [5] in a line: StAR promoter reporter inhibitors, counter-screen for LRH-1 inverse agonist project, cell-based, luminescence, high throughput (AID 651611). The note with it: StAR promoter luciferase reporter counterscreen, at 3.6 µM, active compounds read high.
In assay [6] the target is Nuclear receptor subfamily 5 group A member 2 (Homo sapiens) (UniProt O00482). The experiment in a line: LRH-1 (NR5A2) inverse agonists, retest, confirmation, cell-based, luminescence (AID 651613; in the data active means inhibition above about 42%;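 further: HEK293T cells co-transfected with LRH-1 and StAR promoter luciferase reporter; 0% = vehicle wells and 100% = parental cells lacking receptor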). Particulars: cell-based LRH-1 luciferase reporter, inverse agonism; at 3.6 µM; active compounds read high.
Nuclear receptor subfamily 5 group A member 2 (Homo sapiens), sequence (O00482 whole entry, looked up): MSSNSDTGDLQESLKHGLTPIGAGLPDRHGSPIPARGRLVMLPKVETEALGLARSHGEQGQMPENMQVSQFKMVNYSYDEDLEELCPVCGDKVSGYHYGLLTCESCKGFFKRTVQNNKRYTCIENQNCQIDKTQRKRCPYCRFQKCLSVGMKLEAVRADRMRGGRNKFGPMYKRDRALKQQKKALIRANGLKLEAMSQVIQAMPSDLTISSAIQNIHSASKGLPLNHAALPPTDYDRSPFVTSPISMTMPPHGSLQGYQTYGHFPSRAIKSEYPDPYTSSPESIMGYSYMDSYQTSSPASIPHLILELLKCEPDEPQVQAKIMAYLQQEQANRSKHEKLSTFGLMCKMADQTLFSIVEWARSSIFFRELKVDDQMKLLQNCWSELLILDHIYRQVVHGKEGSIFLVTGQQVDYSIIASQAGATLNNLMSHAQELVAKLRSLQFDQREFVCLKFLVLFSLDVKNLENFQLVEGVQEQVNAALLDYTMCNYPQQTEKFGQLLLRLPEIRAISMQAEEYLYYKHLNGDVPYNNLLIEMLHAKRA
The target in assay [7] is Steroidogenic factor 1 (Homo sapiens) (UniProt Q13285). Briefly: SF1 (NR5A1) inverse agonists, counter-screen for LRH-1 inverse agonist project, cell-based, luminescence, high throughput (AID 651614; in the data active means inhibition above about 44%;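 further: cells cotransfected with StAR promoter reporter and SF1 expression vector; 0% = vehicle on cells with receptor and 100% = vehicle on cells lacking receptor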). The note with it: cell-based SF1 luciferase reporter, at 3.6 µM, active compounds read high.
Steroidogenic factor 1 (Homo sapiens), sequence (Q13285 whole entry, looked up, the tested form may be a part): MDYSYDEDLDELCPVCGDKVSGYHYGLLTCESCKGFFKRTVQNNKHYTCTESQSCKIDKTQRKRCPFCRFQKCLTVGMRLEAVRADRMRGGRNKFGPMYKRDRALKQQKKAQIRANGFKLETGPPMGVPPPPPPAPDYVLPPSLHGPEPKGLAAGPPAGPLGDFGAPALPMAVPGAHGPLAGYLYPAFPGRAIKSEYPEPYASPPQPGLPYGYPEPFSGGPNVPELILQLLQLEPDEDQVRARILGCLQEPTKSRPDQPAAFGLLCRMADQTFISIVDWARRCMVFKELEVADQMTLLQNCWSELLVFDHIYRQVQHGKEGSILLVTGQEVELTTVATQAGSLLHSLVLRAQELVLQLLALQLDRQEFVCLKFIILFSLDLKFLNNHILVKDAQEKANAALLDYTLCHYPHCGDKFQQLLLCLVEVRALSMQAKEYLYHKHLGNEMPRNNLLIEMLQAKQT
Assay [8] is described as follows: VP16 transactivation reporter inhibitors, counter-screen for LRH-1 inverse agonist project, cell-based, luminescence, high throughput (AID 651615; in the data active means inhibition above about 33%). Particulars: Gal4-VP16 luciferase reporter cells, at 3.6 µM, active compounds read high.

Unmarked numbers belong to inactive results. Active and inactive are the calls of the source. Unless noted, no stated cut-off is given here; in the data, active means inhibition above about 28%; inactive means the rest.

Nuclear receptor coactivator 1 (Homo sapiens), sequence (Q15788 whole entry, looked up, the tested form may be a part): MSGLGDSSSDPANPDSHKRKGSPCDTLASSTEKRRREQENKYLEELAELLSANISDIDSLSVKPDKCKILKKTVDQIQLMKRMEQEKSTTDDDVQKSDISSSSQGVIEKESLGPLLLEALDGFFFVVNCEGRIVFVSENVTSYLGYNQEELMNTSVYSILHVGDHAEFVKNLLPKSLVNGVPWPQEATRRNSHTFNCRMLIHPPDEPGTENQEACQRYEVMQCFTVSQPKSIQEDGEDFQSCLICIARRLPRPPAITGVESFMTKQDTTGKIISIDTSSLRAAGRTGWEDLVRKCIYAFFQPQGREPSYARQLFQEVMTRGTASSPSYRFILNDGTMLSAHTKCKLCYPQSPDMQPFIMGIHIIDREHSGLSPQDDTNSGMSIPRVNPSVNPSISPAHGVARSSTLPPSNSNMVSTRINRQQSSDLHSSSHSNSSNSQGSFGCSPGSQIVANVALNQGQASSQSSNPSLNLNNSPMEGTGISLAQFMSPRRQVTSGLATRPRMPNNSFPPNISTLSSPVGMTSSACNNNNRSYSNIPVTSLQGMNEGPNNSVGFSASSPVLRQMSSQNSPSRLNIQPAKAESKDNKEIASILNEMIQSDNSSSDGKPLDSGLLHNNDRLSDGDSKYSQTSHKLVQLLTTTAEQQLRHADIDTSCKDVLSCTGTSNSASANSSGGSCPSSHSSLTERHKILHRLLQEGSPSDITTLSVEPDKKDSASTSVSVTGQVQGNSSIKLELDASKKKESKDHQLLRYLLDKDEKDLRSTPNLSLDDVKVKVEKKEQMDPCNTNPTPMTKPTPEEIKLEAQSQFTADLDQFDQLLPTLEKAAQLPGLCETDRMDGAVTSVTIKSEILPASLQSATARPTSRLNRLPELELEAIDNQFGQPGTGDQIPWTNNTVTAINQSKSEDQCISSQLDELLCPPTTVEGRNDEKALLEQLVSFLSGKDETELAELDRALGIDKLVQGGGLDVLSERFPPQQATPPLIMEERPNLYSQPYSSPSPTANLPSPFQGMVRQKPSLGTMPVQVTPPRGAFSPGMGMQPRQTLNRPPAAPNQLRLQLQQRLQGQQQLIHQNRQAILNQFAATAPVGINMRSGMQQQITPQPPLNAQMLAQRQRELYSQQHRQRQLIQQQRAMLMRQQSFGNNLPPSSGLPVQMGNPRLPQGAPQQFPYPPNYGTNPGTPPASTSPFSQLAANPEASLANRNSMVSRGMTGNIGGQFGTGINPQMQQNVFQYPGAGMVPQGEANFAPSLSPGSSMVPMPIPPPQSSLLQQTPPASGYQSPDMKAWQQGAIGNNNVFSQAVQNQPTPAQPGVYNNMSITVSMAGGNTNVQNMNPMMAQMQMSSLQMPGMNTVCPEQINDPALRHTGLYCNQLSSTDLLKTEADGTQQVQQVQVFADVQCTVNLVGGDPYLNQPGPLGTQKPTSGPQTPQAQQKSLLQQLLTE
Nuclear receptor coactivator 3 (Homo sapiens), sequence (Q9Y6Q9 whole entry, looked up, the tested form may be a part): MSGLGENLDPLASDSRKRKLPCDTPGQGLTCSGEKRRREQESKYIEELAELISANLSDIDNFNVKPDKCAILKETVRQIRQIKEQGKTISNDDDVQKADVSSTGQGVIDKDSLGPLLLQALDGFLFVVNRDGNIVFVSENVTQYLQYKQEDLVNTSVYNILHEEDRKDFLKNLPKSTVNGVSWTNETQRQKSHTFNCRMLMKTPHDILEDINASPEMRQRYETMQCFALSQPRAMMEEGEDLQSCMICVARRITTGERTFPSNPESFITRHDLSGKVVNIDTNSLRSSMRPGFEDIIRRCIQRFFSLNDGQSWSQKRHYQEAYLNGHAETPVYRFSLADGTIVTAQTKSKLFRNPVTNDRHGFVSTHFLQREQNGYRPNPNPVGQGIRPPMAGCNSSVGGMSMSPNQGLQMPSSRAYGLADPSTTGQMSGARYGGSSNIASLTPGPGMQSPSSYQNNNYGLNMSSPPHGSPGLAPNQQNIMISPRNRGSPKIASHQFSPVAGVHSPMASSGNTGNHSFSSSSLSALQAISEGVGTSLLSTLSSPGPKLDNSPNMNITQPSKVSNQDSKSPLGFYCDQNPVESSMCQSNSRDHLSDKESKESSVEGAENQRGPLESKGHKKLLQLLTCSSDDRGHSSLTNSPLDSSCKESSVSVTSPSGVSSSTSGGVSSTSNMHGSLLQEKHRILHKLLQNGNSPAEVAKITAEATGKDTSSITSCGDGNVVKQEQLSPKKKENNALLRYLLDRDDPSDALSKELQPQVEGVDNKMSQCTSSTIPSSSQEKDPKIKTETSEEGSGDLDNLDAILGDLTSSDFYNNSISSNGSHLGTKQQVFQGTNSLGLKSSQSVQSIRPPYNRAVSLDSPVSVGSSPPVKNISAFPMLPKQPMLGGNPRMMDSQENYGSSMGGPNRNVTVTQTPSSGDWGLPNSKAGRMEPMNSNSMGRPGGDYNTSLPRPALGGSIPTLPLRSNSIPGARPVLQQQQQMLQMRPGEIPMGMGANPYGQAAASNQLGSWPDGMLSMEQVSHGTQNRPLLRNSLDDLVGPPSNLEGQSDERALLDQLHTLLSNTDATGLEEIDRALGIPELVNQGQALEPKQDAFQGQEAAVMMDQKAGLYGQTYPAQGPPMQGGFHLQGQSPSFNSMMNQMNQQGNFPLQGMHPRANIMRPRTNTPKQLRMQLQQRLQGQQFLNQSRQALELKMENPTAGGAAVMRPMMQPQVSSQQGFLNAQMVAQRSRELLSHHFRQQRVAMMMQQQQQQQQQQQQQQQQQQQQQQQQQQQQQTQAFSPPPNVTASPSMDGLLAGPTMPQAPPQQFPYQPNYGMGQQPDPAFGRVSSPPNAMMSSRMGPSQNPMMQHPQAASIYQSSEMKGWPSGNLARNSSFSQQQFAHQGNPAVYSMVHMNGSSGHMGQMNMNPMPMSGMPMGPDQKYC

As for `NC(=S)NN=Cc1nccc2c(C(F)(F)F)cccc12`, the inhibition (as a rule, the drop in the measured response relative to a control, in per cent) in assay [1] is 86.8% (active); in assay [2] it was 69.7% (active); in assay [3] it was 63.9% (active); in assay [4], 56.4% (active); in assay [5] it was 89.7% (active); in assay [6], 100% (active). Further, the inhibition in assay [7] is 93.2% (active); in assay [8] it was 66.5% (active).

With `CC(=O)c1cccc(N=c2scc(-c3ccc(S(=O)(=O)N4CCOCC4)cc3)n2CCO)c1`, the inhibition in assay [1] is 21.9%; in assay [2], 47.4% (active); in assay [3], -14.3%; in assay [4], 49.4% (active); in assay [5], 35.2% (active); in assay [6], 63.3% (active). Also, the figures for the inhibition in assay [7] and in assay [8] were 69.7% (active) and 61.1% (active), respectively.

`COc1ccccc1NC(=S)NN=C(C)c1ccccn1`: the inhibition in assay [1] was 4.97%; in assay [2] it was 65.2% (active); in assay [3], -16.5%; in assay [4], 64% (active); in assay [5], 81.8% (active); in assay [6] it was 98.4% (active). For the same molecule, the results for the inhibition in assay [7] and in assay [8] were 85.8% (active) and 70.8% (active), respectively.

With `Cn1c2c(c(=O)n(C)c1=O)C(C(F)(F)F)(C(F)(F)F)N=C(c1ccc(Cl)cc1)N2`, the inhibition is 77.8% (active) in assay [1]; 85.7% (active) in assay [2]; 42.6% in assay [3]; 83.9% (active) in assay [4]; 80.6% (active) in assay [5]; 104% (active) in assay [6]. The inhibition in assay [7] was 93.6% (active); in assay [8] it was 86.7% (active).

Take `NC1=C(Br)C(=O)c2ncccc2C1=O`: the inhibition in assay [1] was 72.1% (active); in assay [2], 60.8% (active); in assay [3], 49.1% (active); in assay [4] it was 54.8% (active); in assay [5] it was 70.9% (active); in assay [6], 92.9% (active). Besides, the inhibition is 84.3% (active) in assay [7] and 79.3% (active) in assay [8].

Take `O=C(c1ccccc1)c1c2c(cc3sc4ccccc4[n+]13)-c1cccc3cccc-2c13`: the inhibition in assay [1] was 49% (active); in assay [2] it was 61.2% (active); in assay [3] it was 29.4%; in assay [4], 64.6% (active); in assay [5], 47.8% (active); in assay [6], 99.3% (active). Besides, the figures for the inhibition in assay [7] and in assay [8] were 75.1% (active) and 81.7% (active), respectively.

For the molecule `c1ccc2cc3c(NCCN4CCOCC4)ccnc3cc2c1`, the inhibition was 22.8% in assay [1]; 44.7% (active) in assay [2]; 38.6% in assay [3]; 45.4% (active) in assay [4]; 35.6% (active) in assay [5]; 83.1% (active) in assay [6]. The inhibition in assay [7] is 55.6% (active); in assay [8] it was 55.8% (active).

As for `C=CS(=O)(=O)N(Cc1ccc(Cl)c(Cl)c1)C[C@@H](O)CO`, the inhibition in assay [1] is 42.6%; in assay [2] it was 19.1%; in assay [3], 8.46%; in assay [4], 13.3%; in assay [5], 55.4% (active); in assay [6] it was 50.4% (active). Besides, the inhibition in assay [7] is 58% (active); in assay [8] it was 28.3%.

Regarding `COC(=O)c1cc(O)cc(OC)c1Oc1cc(C)cc(O)c1C(=O)O`, the inhibition in assay [1] was 13.8%; in assay [2], 62.9% (active); in assay [3], 54.2% (active); in assay [4], 60.2% (active); in assay [5] it was 56.5% (active); in assay [6], 73% (active). The inhibition is 66.9% (active) in assay [7] and 65.5% (active) in assay [8].

For the molecule `CC1(C)CC(N2CCCC2)=CC(=[N+]2CCCCCC2)C1`, the inhibition in assay [1] was 23%; in assay [2], 49.5% (active); in assay [3] it was -16.2%; in assay [4], 52.1% (active); in assay [5], 0.24%; in assay [6], 95% (active). Also, the inhibition in assay [7] is 61.3% (active); in assay [8], 60.9% (active).

Consider `Cc1sc(NC(=O)/C=C/c2ccc3c(c2)OCO3)nc1-c1ccccc1`, for which the inhibition in assay [1] is 24.4%; in assay [2] it was 59.1% (active); in assay [3] it was 32.1%; in assay [4], 57.7% (active); in assay [5], 42.9% (active); in assay [6], 74.9% (active). Moreover, the inhibition in assay [7] is 74.1% (active); in assay [8] it was 70.9% (active).

Consider `Oc1cccc2cc(Nc3ccccc3)cnc12`, for which the inhibition is 60.4% (active) in assay [1]; 63.3% (active) in assay [2]; 25.3% in assay [3]; 70.1% (active) in assay [4]; 65.5% (active) in assay [5]; 99.5% (active) in assay [6]. The figures for the inhibition in assay [7] and in assay [8] were 84.8% (active) and 88% (active), respectively.

In the case of `CC1(C)CC(N2CCCCC2)=CC(=[N+]2CCCCC2)C1`, the inhibition in assay [1] was 21.5%; in assay [2] it was 44.1% (active); in assay [3], 14.8%; in assay [4], 39.7% (active); in assay [5] it was 30.1% (active); in assay [6], 80% (active). In addition, the inhibition was 69.1% (active) in assay [7] and 67.3% (active) in assay [8].

With `N=c1c2c(n(Cc3ccc(F)cc3)c3c1CCC3)CCCC2`, the inhibition in assay [1] was 27.9%; in assay [2] it was 61.5% (active); in assay [3] it was 13.6%; in assay [4], 48% (active); in assay [5] it was 41.4% (active); in assay [6], 101% (active). The inhibition in assay [7] is 70.9% (active); in assay [8], 61.2% (active).

With `CCN1CCS/C1=C\C=C\C1=[N+](CC)CCS1`, the inhibition in assay [1] was 22.6%; in assay [2], 44.8% (active); in assay [3], 4.06%; in assay [4], 50.1% (active); in assay [5] it was 32.9% (active); in assay [6], 77% (active). Further, the inhibition was 79% (active) in assay [7] and 69.2% (active) in assay [8].

As to `O=C(c1ccccc1)c1nn(-c2ccc(Cl)cc2)c(=O)cc1C(F)(F)F`, the inhibition in assay [1] is 65.3% (active); in assay [2] it was 62.6% (active); in assay [3] it was 21.8%; in assay [4], 51.2% (active); in assay [5], 73.3% (active); in assay [6], 72.6% (active). In addition, the inhibition is 70% (active) in assay [7] and 74.8% (active) in assay [8].

`Cc1cc(C(C)(C)C)cc(C)c1C[n+]1ccc2ccccc2c1`: the inhibition in assay [1] is 41.4%; in assay [2] it was 59.3% (active); in assay [3], 11.7%; in assay [4], 53.3% (active); in assay [5] it was 30.7% (active); in assay [6] it was 99.2% (active). Further, the results for the inhibition in assay [7] and in assay [8] were 69.1% (active) and 72.7% (active), respectively.

Take `COc1ccc(-c2cn(-c3ccc(OC)cc3)c3[n+]2-c2ccccc2CC3)cc1`: the inhibition in assay [1] was 46.3% (active); in assay [2], 55.9% (active); in assay [3] it was 34.7%; in assay [4], 59.9% (active); in assay [5], 40.8% (active); in assay [6] it was 88.8% (active). The results for the inhibition in assay [7] and in assay [8] were 82.3% (active) and 77.8% (active), respectively.
